Results: PubChem BioAssay (NCI)
Compounds without any hit were thinned out: in the full panel of roughly 83,000, 20% have a hit.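 Values shown are percent growth following 48 h exposure of cells in 96-well plates to a single concentration of compound; below 10 was considered active.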 Values without a mark were called inactive. Active and inactive are the calls of the source.

Experiments:
Assay in all cases: NCI-60 one-dose screen, 48 h (100 = growth as untreated, 0 = no growth, -100 = all killed)
Details in all cases: 10 µM
HCT-15 colon = system: HCT-15 colon
HT29 colon = system: HT29 colon
SNB-75 CNS = system: SNB-75 CNS
SNB-19 CNS = system: SNB-19 CNS
U251 CNS = system: U251 CNS
PC-3 prostate = system: PC-3 prostate
SK-MEL-5 melanoma = system: SK-MEL-5 melanoma
UACC-62 melanoma = system: UACC-62 melanoma
LOX IMVI melanoma = system: LOX IMVI melanoma
SK-MEL-28 melanoma = system: SK-MEL-28 melanoma
SK-MEL-2 melanoma = system: SK-MEL-2 melanoma
EKVX NSCLC = system: EKVX NSCLC
SN12C renal = system: SN12C renal
UO-31 renal = system: UO-31 renal
ACHN renal = system: ACHN renal
CAKI-1 renal = system: CAKI-1 renal
A498 renal = system: A498 renal
CCRF-CEM leukemia = system: CCRF-CEM leukemia
MOLT-4 leukemia = system: MOLT-4 leukemia
TK-10 renal = system: TK-10 renal

SMILES	growth (HCT-15 colon)	growth (HT29 colon)	growth (SNB-75 CNS)	growth (SNB-19 CNS)	growth (U251 CNS)	growth (PC-3 prostate)	growth (SK-MEL-5 melanoma)	growth (UACC-62 melanoma)	growth (LOX IMVI melanoma)	growth (SK-MEL-28 melanoma)	growth (SK-MEL-2 melanoma)	growth (EKVX NSCLC)	growth (SN12C renal)	growth (UO-31 renal)	growth (ACHN renal)	growth (CAKI-1 renal)	growth (A498 renal)	growth (CCRF-CEM leukemia)	growth (MOLT-4 leukemia)	growth (TK-10 renal)
CN1CCN(c2ccc(Nc3nc(NCCCNC(=O)c4ccccc4)c4sccc4n3)cc2)CC1	12.3%	14.6%	110%	95.5%	22.8%	56.8%	64.9%	84.6%	16%	73.3%	114%	89.9%	84.4%	74.9%	60.1%	72.5%	141%	25.2%	–	–
CN1CCO/C1=C(/NC(=O)c1ccc(Cl)cc1)[P+](c1ccccc1)(c1ccccc1)c1ccccc1	107%	57.7%	91.6%	76.5%	84.1%	68.2%	70.3%	48.5%	39.8%	75.5%	90.9%	81.2%	92.4%	86.7%	110%	103%	125%	77.9%	87.9%	–
Clc1ccc(/C=N/Nc2ncnc3sc4c(c23)CCN(Cc2ccccc2)C4)cc1	-25.1% (active)	-75.3% (active)	-85% (active)	18.4%	-83.8% (active)	-59.7% (active)	38.9%	18.9%	-52.1% (active)	-19% (active)	93.5%	56.7%	-62.4% (active)	22.1%	27.4%	34.5%	–	-24.2% (active)	4.13% (active)	-76.1% (active)
COc1cc(/C=C/C(=O)c2ccc(C(F)(F)F)cc2)ccc1Oc1nc(Nc2ccc(F)cc2)nc(N(C)C)n1	70%	74.1%	99.7%	83%	74.2%	76%	61.7%	57.7%	46.9%	85.9%	78.4%	66%	69.6%	50.3%	84.2%	69.6%	–	–	40.7%	88.5%
COc1ccc(/C(C)=N/N=C2C(=O)N(C)c3ccc(Br)cc32)cc1S(N)(=O)=O	75.1%	101%	6.59% (active)	34.7%	51.7%	73.7%	88.2%	73.8%	74.6%	90.3%	81.7%	56.7%	–	65.1%	69.3%	41%	99.6%	89.1%	84.6%	105%
Cc1cccc2cc(-c3cc(-c4ccccc4)nc(=O)[nH]3)c(Cl)nc12	64.1%	107%	89.1%	68%	62.6%	77.6%	96.3%	80.1%	54.1%	103%	102%	84.6%	84%	–	91.8%	87.2%	94.5%	8.46% (active)	61.3%	110%
COc1ccc(C(=O)CSc2nnc(-c3c[nH]c4ccccc34)n2-c2ccccc2)cc1	73.3%	83.1%	15%	29.8%	34.4%	50.3%	81.3%	25.8%	43.5%	49.7%	72%	29.3%	–	32.6%	22.8%	61.5%	111%	82.5%	82.1%	63.9%
Cc1cc(C(F)(F)F)ccc1C(=O)Nc1sc2c(c1C#N)CCC(=O)C2	-69.5% (active)	-27.8% (active)	-5.51% (active)	-2.98% (active)	12%	4.6% (active)	-98.9% (active)	-81.3% (active)	2.84% (active)	-83.9% (active)	-38.4% (active)	-25.5% (active)	–	-98% (active)	-95.9% (active)	-50.8% (active)	85.2%	6.32% (active)	2.54% (active)	-2% (active)
Cn1cc(-c2cc(N)n3nc(-c4c[nH]c5ccc(Br)cc45)cc3n2)c2cc(Br)cnc21	-96.3% (active)	-86.3% (active)	-19.6% (active)	-35.9% (active)	-76.5% (active)	-44.8% (active)	-99% (active)	-75% (active)	-94.5% (active)	-87.1% (active)	-83.6% (active)	-84.1% (active)	–	-70.9% (active)	-93.2% (active)	-69.1% (active)	-86.5% (active)	-32.1% (active)	-28.6% (active)	-81.9% (active)
COc1ccc2[nH]c(=O)c(CSc3cccc(N)c3)cc2c1	48.2%	75.4%	82.7%	70.4%	70.1%	69.2%	6.41% (active)	16.5%	16.1%	69.6%	64%	48.7%	–	56.8%	20.9%	40.5%	72.6%	47.2%	41.2%	72.3%
N#Cc1c(NC(=O)c2ccc(C(F)(F)F)cc2)sc2c1CCC(O)=C2	9.23% (active)	38.2%	-3.93% (active)	55.9%	28.2%	49.2%	-28.8% (active)	13.8%	23.9%	41.6%	8.44% (active)	16.9%	–	23.9%	44.1%	31.9%	74.2%	6.68% (active)	13.8%	71.9%
COc1ccc2nc(Cl)c(-c3cc(-c4ccccc4)nc(N)n3)cc2c1	-64.5% (active)	7.7% (active)	-1.67% (active)	7.38% (active)	-62.4% (active)	33.6%	66%	28.4%	-86% (active)	61.4%	69.5%	59.8%	10%	–	55.4%	60.4%	84.8%	-4.77% (active)	-18.1% (active)	74.4%
COc1cc(/C=N/NC(=O)c2ccc3nc(-c4ccc(Cl)cc4)[nH]c3c2)cc(OC)c1OC	55.7%	-50.2% (active)	-47.5% (active)	-94.1% (active)	-86.6% (active)	-41.6% (active)	-82.6% (active)	-76.7% (active)	-81.1% (active)	-87.9% (active)	-17.3% (active)	9.25% (active)	–	58.9%	30.1%	2.87% (active)	-31.1% (active)	-4.37% (active)	3.96% (active)	37.4%
Cc1ccc2nc(COc3ccc(C(=O)NNC(=S)NCCc4ccccc4)cc3)[nH]c2c1	100%	112%	120%	-16.6% (active)	24%	81.4%	89%	49.9%	79.9%	92.9%	81.7%	95%	–	84.3%	101%	96.2%	134%	98.3%	96.1%	111%
CCOC(=O)C1=C(N)N(c2ccc(Cl)cc2)C2=C(C(=O)CC(C)(C)C2)C1c1ccc(N2CCOCC2)cc1 (stereo not given)	92.5%	104%	109%	91.2%	88.2%	92%	80.3%	82.8%	115%	105%	96.2%	74.6%	–	85.3%	112%	86.7%	119%	100%	–	98%
Cc1ccc(S(=O)(=O)c2nc(-c3ccccc3)oc2S(=O)(=O)CC(=O)N2CCCC2)cc1	-78.2% (active)	-81.7% (active)	14.7%	68.2%	-77.5% (active)	4.7% (active)	26.5%	-85.4% (active)	-91.3% (active)	-100% (active)	-50.6% (active)	5.22% (active)	–	-100% (active)	-100% (active)	-100% (active)	90.1%	-64.4% (active)	–	-99.7% (active)
